The list is not random: actives were taken first. Their share in the collection is about 4.2%.
uPA surface inh: cell surface uPA generation inhibition. cell surface uPA generation assay, qHTS. Potency, µM (doses to about 38.3 µM), hits mostly inhibitors. 0.31% of 330,000 active. AID 540303; active = well fitted inhibition curve with a large enough effect; inconclusive = small, poorly fitted or top-dose-only effect; inactive = no such curve, though single readings can be large or run the other way; tested in mouse RAW 264.7 cells; also: nearly all actives have a fitted effect of over 55% in size
ClpP mod: qHTS Assay for Activators of ClpP; ATP-dependent Clp protease proteolytic subunit (Bacillus subtilis (strain 168)), P80244; purified B. subtilis ClpP, FRET peptide cleavage, 20 min; Potency, µM (series often up to 57.5 µM); 1.9% of 340,000 active; AID 651965, 2013; active = well fitted falling curve with a large enough effect; inconclusive = small, poorly fitted or top-dose-only effect; inactive = no such curve, though single readings can be large or run the other way; also: the source files actives as falling curves though it sought activators and does not explain the sign; nearly all actives have a fitted effect of over 65% in size
Target sequence (P80244 whole entry, looked up): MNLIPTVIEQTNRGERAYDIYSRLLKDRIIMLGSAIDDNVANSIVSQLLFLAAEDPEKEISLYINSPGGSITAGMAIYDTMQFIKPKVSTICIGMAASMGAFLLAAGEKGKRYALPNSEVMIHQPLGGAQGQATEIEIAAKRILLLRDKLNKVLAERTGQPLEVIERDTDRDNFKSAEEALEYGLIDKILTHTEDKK
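ClpP 10 microg/mL final, pH 8 Tris/KCl buffer with BSA, glycerol, Tween-20; compound pinned in; FRET-FV substrate; RT 20 min; Ex320/Em430; ΔFRET vs ADEP 5.8 microM, DMSO, no enzyme.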
Sfp inh: blocks B. subtilis Sfp PPTase activity | Biochemical Sfp PPTase activity, qHTS | 3.5% of 310,000 active | Potency, µM, hits mostly inhibitors;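 also: the enzyme is Sfp with the accession as filed and its product quenches rhodamine fluorescence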
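Sfp 15 nM + cpd, 15 min RT; start w/ rhodamine-CoA 5 uM, BHQ-2-YbbR 12.5 uM (final); 50 mM Hepes pH 7.6, 10 mM MgCl2, 0.01% NP-40, 0.01% BSA; read 525/598 nm at 0 and 30 min.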
TCR activator: T cell receptor activation. primary human leukocytes, anti-CD3, IL-2 HTRF, 48 h. Potency, µM (highest dose often 9.22 µM), actives largely listed as activators. 330,000 tested, under 10 active. AID 504894
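Primary human leukocytes receive a-CD3 beads and test compound and are incubated 48 hr. Secreted IL-2 is then assayed by HTRF, measuring 665nm acceptor emission after 320nm excitation of the europium donor.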
Hits are given with their value; - = inactive; ? = inconclusive; . = not tested or not shown; ! = not confirmed by another sample. Unless noted, calls follow the shape of the dose curve; as a rule, active = well fitted curve in the direction sought with a large enough effect; inconclusive = small, poorly fitted or top-dose-only effect, or another doubt; inactive = no such curve, though single readings can be large; an effect the other way counts as inactive or inconclusive.

SMILES | uPA surface inh | ClpP mod | Sfp inh | TCR activator
Cc1cc(NC(=O)c2cc(-c3ccc(C)c(C)c3)nc3ccccc23)no1 | - | 13µM | - | -
Cc1cc(C(=O)Nc2sc3c(c2C#N)CCC(C)C3)cs1 (configuration not stated) | . | 25µM | - | -
O=C(COC(=O)CNC(=O)C1CCCCC1)NC1CCCC1 | . | - | . | .
Cc1ccc(Cl)cc1N1CCN(CCCNc2ncnc3onc(-c4ccc(F)cc4)c23)CC1 | . | - | . | .
CC(=O)Nc1sc2c(c1C#N)CCC(C)C2 (configuration not stated) | - | . | - | -
CC(C)CC1C(=O)N(Cc2cn(CC3CCCCC3)nn2)CCS(=O)(=O)N1Cc1ccc(-c2ccc(F)nc2)cc1 (configuration not stated) | . | - | . | .
O=C1C(C2=C(O)c3ccccc3C2=O)=Nc2ccccc21 | - | - | 56µM | -
COc1ccc(NC(=O)CSc2nnc(-c3ccccc3Cl)n2Cc2ccco2)c(OC)c1 | - | - | 7.1µM | -
C(=N\Nc1nn2cnnc2c2ccccc12)/c1ccco1 | - | . | 50µM | -
COC(=O)C1=C(C)NC(=O)C1(NC(=O)c1cc(OC)c(OC)c(OC)c1)C(F)(F)F (configuration not stated) | . | - | . | .
COc1ccc(NC(=O)N/C=C/c2ccco2)cc1 | - | . | 50µM | -
Cc1c(NC(=O)Nc2ccc(Br)cc2F)sc2nc3n(c(=O)c12)CCC(C)CC3 (configuration not stated) | . | - | . | .
COc1ccc(C2(c3ccc(OC)cc3)NC(=O)N(CC(=O)Nc3ccccc3C(F)(F)F)C2=O)cc1 | - | - | - | -
COc1ccc(-c2nc(CNS(=O)(=O)c3ccccc3)cs2)cc1 | . | - | . | .
CCC(C)(C)n1nnnc1C(c1cc2ccc(OC)cc2[nH]c1=O)N1CCc2ccccc2C1 (configuration not stated) | . | - | 4.5µM | -
CCOC(=O)c1ccc(N2C(=O)C(O)=C(C(C)=O)C2c2ccc([N+](=O)[O-])cc2)cc1 (configuration not stated) | - | - | - | -
COc1ccc(C2=Nn3c(nnc3-c3ccccc3O)SC2)cc1OC | . | . | 45µM | .
COc1ccc2c(c1)c(=O)c(S(=O)(=O)c1ccc(Cl)cc1)cn2Cc1cc(C)ccc1C | . | - | . | .
CCN(CC)c1ccc(-c2nn3c(-c4n[nH]c5c4CCC5)nnc3s2)cc1 | - | 28µM | - | -
COC(=O)c1ccc(OCCCCN2CC(C)OC(C)C2)cc1 (configuration not stated) | - | . | 56µM | -
CCN(CC)S(=O)(=O)c1cc([N+](=O)[O-])ccc1NNC(=O)Nc1ccccc1OC | - | - | 50µM | -
COCc1cc(O)c(O)c(O)c1-c1c(COC)cc(O)c(O)c1O | . | - | 7.9µM | .
O=C(N/N=C/C=C/c1ccc([N+](=O)[O-])cc1)C1COc2ccccc2O1 (configuration not stated) | - | - | - | -
Cc1ccc(/C=N/N=C2/NC(=O)C(CC(=O)Nc3ccc(Cl)cc3)S2)o1 (configuration not stated) | - | - | 35µM | -
CCOC(=O)c1cn(CC(=O)Nc2cccc(Cl)c2C)nn1 | - | 35µM! | - | -
SMILES | uPA surface inh | ClpP mod | Sfp inh | TCR activator
C=CCn1c(SCC(=O)NCC2CCCO2)nc2scc(-c3ccc(OC)cc3)c2c1=O (configuration not stated) | - | - | - | -
COc1ccc(/C=C2\SC(=S)N(C(Cc3ccccc3)C(=O)O)C2=O)cc1 (configuration not stated) | - | . | - | -
CCCN1CCC(=NNc2ccc(S(N)(=O)=O)cc2[N+](=O)[O-])CC1 | - | 14.1µM | - | -
COc1cccc(/C=N/Nc2nn3cnnc3c3ccccc23)c1 | - | - | 56µM | -
O=C(CSc1nc2ccccc2o1)N1N=C(c2cccs2)CC1c1ccc(F)cc1 (configuration not stated) | - | 31.6µM | - | -
COc1ccc(-n2c(/C=C/c3cc(OC)c(OC)cc3OC)nc3cc4ccccc4cc3c2=O)cc1Cl | . | - | . | .
O=C(NCc1ccco1)c1cc2cc(Br)ccc2o1 | - | - | 20µM | -
N/C(=N\OC(=O)COc1ccc2ccccc2c1Br)c1cccnc1 | . | . | - | .
COc1ccccc1C(=O)NC(=O)COC(=O)c1cccc(NC(C)=O)c1 | - | - | - | -
Cc1ccccc1-c1nc(NC(=O)CSc2ncnc3sc4c(c23)CCCC4)ns1 | . | - | . | .
O=C(NCc1cccnc1)c1ccc2sc([C@H]3C[C@H](O)[C@@H](CO)O3)nc2c1 | . | - | . | .
CCOC(=O)c1cn(CC(=O)Nc2cccc(Cl)c2)nn1 | - | - | - | -
CC1=C(C(=O)Nc2cccc(F)c2)C2(CCCCCC2)OC1=O | . | - | . | .
O=C1/C(=C\c2ccc(O)c(O)c2)N=C2CCCCCN12 | - | . | 56µM | -
O=C(CSc1ccc(-c2ccccn2)nn1)c1ccccc1 | - | . | - | -
C[C@]12c3[nH]c4cc(-c5ccco5)ccc4c3CCN1C(=O)[C@@H](CC(=O)NCc1ccco1)C[C@@H]2C(=O)N1CCCCC1 | ? | - | . | -
O=C1N=C(N2CCN(c3ccccc3)CC2)S/C1=C/c1cccs1 | - | . | - | -
Cn1/c(=N\NC(=O)C2CCCCC2)sc2ccccc21 | . | 14µM | - | -
COc1cc(-c2nnc(-c3cc(-c4ccccc4)nc4ccccc34)o2)cc(OC)c1OC | - | . | . | -
N#Cc1ccccc1S(=O)(=O)N1CCN(CC(O)COc2ccccc2F)CC1 (configuration not stated) | - | - | 56µM | -
N#CC1=C(N)Oc2c(oc(CO)cc2=O)C1c1ccsc1 (configuration not stated) | - | - | 50.1µM | -
Cc1ccc2cccc(OCC(=O)NCc3ccco3)c2n1 | - | - | 28µM | -
COc1ccc(C(=O)c2oc3ccc(OC)cc3c2N)cc1 | - | - | - | -
CCOC(=O)C(C)Sc1nnc(Cn2c(=O)sc3ccccc32)n1-c1ccccc1 (configuration not stated) | - | - | 79µM | -
O=C(COC(=O)c1c[nH]c(=O)[nH]c1=O)Nc1ccccc1F | - | . | 70.8µM | -
SMILES | uPA surface inh | ClpP mod | Sfp inh | TCR activator
COC(=O)c1ccccc1NC(=O)Nc1ccc(C)cn1 | - | . | - | -
COC(=O)CSc1nc(SC)nc2c1sc1nc(-c3ccco3)c3c(c12)CC(C)(C)OC3 | - | . | . | -
Cc1cc(C)c(C#N)c(N2CCOCC2)n1 | - | 25.1µM | - | -
COc1cc2c(cc1OC)C(c1cc3cc(OC)c(OC)cc3[nH]c1=O)N(C(=O)C1CC1)CC2 (configuration not stated) | . | 28µM | 50µM | -
CNc1cc(-c2ccccc2C)ncn1 | . | . | 79µM | .
CC(=O)Nc1ccc(S(=O)(=O)Oc2ccc(C(=S)N3CCC(O)CC3)cc2)cc1 | - | - | 56µM | -
COc1ccccc1Cc1nc2ccccc2[nH]c1=O | . | - | . | .
Cc1cccc(NS(=O)(=O)c2cccs2)n1 | - | 20µM | - | -
CCCCN1C(=O)C(=O)N(CC(=O)Nc2cc(OCC)c(N3CCOCC3)cc2OCC)C1=O | - | . | - | -
COC(=O)c1ccc(NC(=O)C2CC2)o1 | - | 14µM | - | -
CCOc1cc(C2NN=C(c3ccccc3)S2)ccc1OCc1ccc(F)cc1 (configuration not stated) | - | 14µM | ? | .
Cn1cccc1C(=O)N1CCC[C@@]2(CCN(C(=O)Nc3cccc(F)c3)C2)C1 | . | . | - | .
CCc1ccc(NC(=O)CSc2nc(-c3ccccc3)no2)cc1 | . | - | . | .
COc1cccc(NC(=O)c2cc(-c3ccc(C)o3)nc3ccccc23)c1 | - | - | 50µM | -
CCCCn1c(N)c(N(CCOC)C(=O)c2ccc(-c3ccc([N+](=O)[O-])cc3)o2)c(=O)[nH]c1=O | - | - | - | .
